# ChEMBL document CHEMBL2218924, “A broad activity screen in support of a chemogenomic map for kinase signalling research and drug discovery” (Biochem J, 2013)
# Key:
# [1] = target: Focal adhesion kinase 1 (Homo sapiens) (UniProt Q05397); settings: at 10 µM
# [2] = target: Fibroblast growth factor receptor 1 (Homo sapiens) (UniProt P11362); settings: at 1 µM
# [3] = target: Fibroblast growth factor receptor 1 (Homo sapiens) (UniProt P11362); settings: at 10 µM
# [4] = target: Fibroblast growth factor receptor 2 (Homo sapiens) (UniProt P21802); settings: at 1 µM
# Sequence of Fibroblast growth factor receptor 2 (Homo sapiens) (P21802 22-821 limits assumed): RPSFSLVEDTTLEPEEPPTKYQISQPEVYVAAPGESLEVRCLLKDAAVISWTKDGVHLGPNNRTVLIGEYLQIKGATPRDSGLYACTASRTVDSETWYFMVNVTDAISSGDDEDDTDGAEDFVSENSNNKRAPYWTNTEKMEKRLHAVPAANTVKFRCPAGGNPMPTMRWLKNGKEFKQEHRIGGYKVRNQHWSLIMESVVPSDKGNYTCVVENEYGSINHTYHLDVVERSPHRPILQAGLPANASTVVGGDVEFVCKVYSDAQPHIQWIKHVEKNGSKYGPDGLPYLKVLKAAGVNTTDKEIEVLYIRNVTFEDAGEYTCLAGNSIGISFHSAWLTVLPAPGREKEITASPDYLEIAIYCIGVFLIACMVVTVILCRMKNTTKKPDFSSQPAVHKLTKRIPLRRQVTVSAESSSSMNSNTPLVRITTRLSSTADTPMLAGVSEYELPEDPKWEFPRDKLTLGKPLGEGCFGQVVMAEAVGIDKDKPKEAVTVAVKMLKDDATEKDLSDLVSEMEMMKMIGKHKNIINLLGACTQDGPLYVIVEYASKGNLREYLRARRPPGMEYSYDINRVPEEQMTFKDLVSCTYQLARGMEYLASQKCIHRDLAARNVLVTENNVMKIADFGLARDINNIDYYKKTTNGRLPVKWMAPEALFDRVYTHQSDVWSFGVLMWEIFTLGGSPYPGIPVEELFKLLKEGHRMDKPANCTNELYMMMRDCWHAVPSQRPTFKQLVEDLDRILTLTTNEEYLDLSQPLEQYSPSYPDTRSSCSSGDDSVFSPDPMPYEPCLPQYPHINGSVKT
# [5] = target: Fibroblast growth factor receptor 2 (Homo sapiens) (UniProt P21802); settings: at 10 µM
# [6] = target: Fibroblast growth factor receptor 3 (Homo sapiens) (UniProt P22607); settings: at 1 µM
# Sequence of Fibroblast growth factor receptor 3 (Homo sapiens) (P22607 23-806 limits assumed): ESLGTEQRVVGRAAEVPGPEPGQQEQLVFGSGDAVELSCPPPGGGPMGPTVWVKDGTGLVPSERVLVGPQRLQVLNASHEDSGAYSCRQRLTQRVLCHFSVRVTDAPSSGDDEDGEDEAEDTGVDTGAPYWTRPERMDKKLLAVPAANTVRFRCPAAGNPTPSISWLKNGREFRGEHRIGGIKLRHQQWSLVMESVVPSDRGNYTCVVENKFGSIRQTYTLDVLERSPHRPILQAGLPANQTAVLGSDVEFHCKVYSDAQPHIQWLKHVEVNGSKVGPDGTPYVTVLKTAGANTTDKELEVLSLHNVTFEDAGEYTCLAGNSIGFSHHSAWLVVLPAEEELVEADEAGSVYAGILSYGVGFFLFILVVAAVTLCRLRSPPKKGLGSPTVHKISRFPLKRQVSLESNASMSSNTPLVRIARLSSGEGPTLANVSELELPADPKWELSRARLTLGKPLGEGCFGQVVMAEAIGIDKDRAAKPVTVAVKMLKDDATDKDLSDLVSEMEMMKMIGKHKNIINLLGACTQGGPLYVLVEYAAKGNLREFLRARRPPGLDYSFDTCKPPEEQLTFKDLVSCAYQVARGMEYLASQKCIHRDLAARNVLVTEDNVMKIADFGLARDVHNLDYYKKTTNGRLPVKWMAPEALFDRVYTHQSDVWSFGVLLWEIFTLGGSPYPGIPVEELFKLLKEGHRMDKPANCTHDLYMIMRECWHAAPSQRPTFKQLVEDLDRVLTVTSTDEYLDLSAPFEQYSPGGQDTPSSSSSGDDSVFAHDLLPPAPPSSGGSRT
# [7] = target: Fibroblast growth factor receptor 3 (Homo sapiens) (UniProt P22607); settings: at 10 µM
# [8] = target: Fibroblast growth factor receptor 4 (Homo sapiens) (UniProt P22455); settings: at 1 µM
# Sequence of Fibroblast growth factor receptor 4 (Homo sapiens) (P22455 22-802 limits assumed): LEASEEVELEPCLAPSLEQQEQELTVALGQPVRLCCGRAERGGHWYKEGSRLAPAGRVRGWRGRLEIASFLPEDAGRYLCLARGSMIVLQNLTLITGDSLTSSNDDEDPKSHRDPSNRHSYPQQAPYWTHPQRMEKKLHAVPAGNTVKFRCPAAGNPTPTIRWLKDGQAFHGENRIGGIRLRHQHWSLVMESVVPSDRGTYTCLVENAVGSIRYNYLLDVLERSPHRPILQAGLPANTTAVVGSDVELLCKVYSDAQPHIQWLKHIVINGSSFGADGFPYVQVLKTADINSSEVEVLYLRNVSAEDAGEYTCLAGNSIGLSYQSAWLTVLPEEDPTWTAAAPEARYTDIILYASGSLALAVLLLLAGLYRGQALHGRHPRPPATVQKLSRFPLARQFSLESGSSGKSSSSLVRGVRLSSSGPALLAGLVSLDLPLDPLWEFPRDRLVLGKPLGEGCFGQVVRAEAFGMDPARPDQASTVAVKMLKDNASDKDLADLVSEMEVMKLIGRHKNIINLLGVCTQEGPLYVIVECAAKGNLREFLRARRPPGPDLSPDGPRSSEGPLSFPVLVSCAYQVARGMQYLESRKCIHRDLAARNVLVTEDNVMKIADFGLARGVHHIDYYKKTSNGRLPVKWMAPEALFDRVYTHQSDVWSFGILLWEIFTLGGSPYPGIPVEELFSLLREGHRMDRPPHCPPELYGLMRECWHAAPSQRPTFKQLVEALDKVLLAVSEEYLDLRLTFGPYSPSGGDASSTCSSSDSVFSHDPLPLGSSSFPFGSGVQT
# [9] = target: Fibroblast growth factor receptor 4 (Homo sapiens) (UniProt P22455); settings: at 10 µM
# [10] = target: Tyrosine-protein kinase Fer (Homo sapiens) (UniProt P16591); settings: at 1 µM
# Sequence of Tyrosine-protein kinase Fer (Homo sapiens) (P16591 whole entry, looked up): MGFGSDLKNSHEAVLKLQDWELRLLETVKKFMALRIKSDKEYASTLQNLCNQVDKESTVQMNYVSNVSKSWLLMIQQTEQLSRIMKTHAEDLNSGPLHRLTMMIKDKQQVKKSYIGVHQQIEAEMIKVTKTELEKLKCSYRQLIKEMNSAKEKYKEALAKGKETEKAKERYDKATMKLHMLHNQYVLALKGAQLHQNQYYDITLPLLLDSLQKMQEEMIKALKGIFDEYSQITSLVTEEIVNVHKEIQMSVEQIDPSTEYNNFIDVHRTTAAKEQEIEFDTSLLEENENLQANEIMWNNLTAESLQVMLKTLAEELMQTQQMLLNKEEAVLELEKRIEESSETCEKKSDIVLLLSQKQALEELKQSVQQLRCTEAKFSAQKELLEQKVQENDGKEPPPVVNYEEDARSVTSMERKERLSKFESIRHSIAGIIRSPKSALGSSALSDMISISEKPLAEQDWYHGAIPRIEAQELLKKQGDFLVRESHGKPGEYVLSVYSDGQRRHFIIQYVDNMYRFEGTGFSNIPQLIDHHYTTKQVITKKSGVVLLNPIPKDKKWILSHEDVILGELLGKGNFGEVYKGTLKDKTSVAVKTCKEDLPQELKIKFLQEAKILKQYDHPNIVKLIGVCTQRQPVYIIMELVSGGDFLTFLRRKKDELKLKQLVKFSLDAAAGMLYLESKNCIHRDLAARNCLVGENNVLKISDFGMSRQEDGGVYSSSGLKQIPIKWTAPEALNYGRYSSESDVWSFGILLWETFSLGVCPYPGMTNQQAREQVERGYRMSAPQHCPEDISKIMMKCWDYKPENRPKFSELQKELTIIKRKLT
# Sequence of Fibroblast growth factor receptor 1 (Homo sapiens) (P11362 22-822 limits assumed): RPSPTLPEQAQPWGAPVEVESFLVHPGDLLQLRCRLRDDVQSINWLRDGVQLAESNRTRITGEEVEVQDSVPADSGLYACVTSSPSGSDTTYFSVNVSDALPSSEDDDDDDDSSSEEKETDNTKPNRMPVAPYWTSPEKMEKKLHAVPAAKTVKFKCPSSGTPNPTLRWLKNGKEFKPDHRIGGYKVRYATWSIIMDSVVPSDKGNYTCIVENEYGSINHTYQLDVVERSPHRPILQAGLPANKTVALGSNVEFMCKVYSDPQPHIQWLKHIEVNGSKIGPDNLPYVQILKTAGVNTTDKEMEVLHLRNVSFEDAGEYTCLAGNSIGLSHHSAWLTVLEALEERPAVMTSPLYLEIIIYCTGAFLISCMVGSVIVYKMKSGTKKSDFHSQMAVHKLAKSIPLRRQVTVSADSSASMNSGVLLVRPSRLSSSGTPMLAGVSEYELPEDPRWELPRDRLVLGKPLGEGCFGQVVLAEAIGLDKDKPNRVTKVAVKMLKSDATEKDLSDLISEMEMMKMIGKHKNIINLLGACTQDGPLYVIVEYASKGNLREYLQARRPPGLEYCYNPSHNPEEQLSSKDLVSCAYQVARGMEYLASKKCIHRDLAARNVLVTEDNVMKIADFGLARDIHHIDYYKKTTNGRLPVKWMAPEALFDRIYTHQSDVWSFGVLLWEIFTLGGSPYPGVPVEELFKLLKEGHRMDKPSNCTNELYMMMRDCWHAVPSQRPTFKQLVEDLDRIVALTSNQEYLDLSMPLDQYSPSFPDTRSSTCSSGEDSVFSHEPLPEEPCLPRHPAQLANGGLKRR
# Sequence of Focal adhesion kinase 1 (Homo sapiens) (Q05397 2-1052 limits assumed): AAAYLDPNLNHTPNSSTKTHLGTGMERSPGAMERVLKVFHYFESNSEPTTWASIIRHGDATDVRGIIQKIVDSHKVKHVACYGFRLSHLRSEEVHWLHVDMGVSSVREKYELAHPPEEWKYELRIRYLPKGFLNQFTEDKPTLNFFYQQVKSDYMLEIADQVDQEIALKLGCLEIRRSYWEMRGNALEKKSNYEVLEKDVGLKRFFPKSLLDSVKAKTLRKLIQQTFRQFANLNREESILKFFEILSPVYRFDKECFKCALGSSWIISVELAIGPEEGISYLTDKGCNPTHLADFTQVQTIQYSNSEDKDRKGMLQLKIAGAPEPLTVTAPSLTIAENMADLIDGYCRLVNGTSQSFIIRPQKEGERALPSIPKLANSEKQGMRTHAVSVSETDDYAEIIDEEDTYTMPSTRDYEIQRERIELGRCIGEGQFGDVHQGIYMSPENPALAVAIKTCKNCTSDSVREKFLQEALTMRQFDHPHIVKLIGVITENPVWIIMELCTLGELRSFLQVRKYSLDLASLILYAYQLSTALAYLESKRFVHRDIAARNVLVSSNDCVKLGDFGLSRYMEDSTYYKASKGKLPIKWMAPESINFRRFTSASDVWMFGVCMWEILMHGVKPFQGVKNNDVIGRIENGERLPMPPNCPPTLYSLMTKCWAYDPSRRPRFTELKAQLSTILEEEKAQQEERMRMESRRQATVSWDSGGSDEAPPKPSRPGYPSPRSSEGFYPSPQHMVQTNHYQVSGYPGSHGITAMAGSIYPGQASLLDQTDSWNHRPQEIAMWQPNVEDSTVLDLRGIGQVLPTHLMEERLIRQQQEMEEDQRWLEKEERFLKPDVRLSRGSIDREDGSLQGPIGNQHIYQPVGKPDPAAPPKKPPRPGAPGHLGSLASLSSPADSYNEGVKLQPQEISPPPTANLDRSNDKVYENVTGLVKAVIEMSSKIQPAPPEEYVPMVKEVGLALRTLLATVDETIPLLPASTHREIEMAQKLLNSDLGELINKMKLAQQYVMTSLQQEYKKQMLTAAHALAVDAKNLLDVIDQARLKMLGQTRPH
compound,measurement,setting,value
CCC(=O)Nc1ccc2ncnc(Nc3cccc(Br)c3)c2c1,residual activity,[1],95%
same,residual activity,[2],108%
same,residual activity,[3],84%
same,residual activity,[4],105%
same,residual activity,[5],99%
same,residual activity,[6],118%
same,residual activity,[7],123%
same,residual activity,[8],120%
same,residual activity,[9],100%
same,residual activity,[10],106%
CC(C)n1cnc2/c(=N/c3cccc(Cl)c3)nc(NCCO)[nH]c21,residual activity,[1],11%
same,residual activity,[2],87%
same,residual activity,[3],19%
same,residual activity,[4],101%
same,residual activity,[5],37%
same,residual activity,[6],106%
same,residual activity,[7],59%
same,residual activity,[8],114%
same,residual activity,[9],110%
Cc1nc2cc3nc(-c4cccs4)cnc3cc2n1C,residual activity,[1],105%
same,residual activity,[2],102%
same,residual activity,[3],41%
same,residual activity,[4],72%
same,residual activity,[5],30%
same,residual activity,[6],79%
same,residual activity,[7],23%
same,residual activity,[8],119%
same,residual activity,[9],95%
same,residual activity,[10],113%
Cc1cc(Nc2nc(-c3ccccc3)nc3ccccc23)n[nH]1,residual activity,[1],7%
same,residual activity,[2],4%
same,residual activity,[3],2%
same,residual activity,[4],24%
same,residual activity,[5],2%
same,residual activity,[6],34%
same,residual activity,[7],4%
same,residual activity,[8],106%
same,residual activity,[9],72%
same,residual activity,[10],43%
Cc1cncc2cccc(S(=O)(=O)N3CCCN(C(=O)CN)C[C@H]3C)c12,residual activity,[2],76%
same,residual activity,[3],20%
same,residual activity,[7],93%
CN(C)CCCn1cc(C2=C(c3c[nH]c4ccccc34)C(=O)NC2=O)c2ccccc21,residual activity,[1],37%
same,residual activity,[2],50%
same,residual activity,[3],3%
same,residual activity,[4],88%
same,residual activity,[5],33%
same,residual activity,[7],29%
same,residual activity,[8],121%
same,residual activity,[9],70%
same,residual activity,[10],113%
c1ccc(-c2n[nH]cc2-c2ccnc3ccccc23)nc1,residual activity,[2],80%
same,residual activity,[3],72%
same,residual activity,[4],101%
same,residual activity,[5],97%
O=C1NC(=O)/C(=C/c2ccc3c(c2)OC(F)(F)O3)S1,residual activity,[1],95%
same,residual activity,[2],116%
same,residual activity,[3],99%
same,residual activity,[4],92%
same,residual activity,[5],101%
same,residual activity,[6],111%
same,residual activity,[7],112%
same,residual activity,[8],116%
same,residual activity,[9],94%
same,residual activity,[10],107%
Nc1ccc2ncnc(NCCc3ccc(Oc4ccccc4)cc3)c2c1,residual activity,[1],94%
same,residual activity,[2],92%
same,residual activity,[3],28%
same,residual activity,[4],77%
same,residual activity,[5],48%
same,residual activity,[6],54%
same,residual activity,[7],33%
same,residual activity,[8],107%
same,residual activity,[9],80%
same,residual activity,[10],93%
COc1cc2ncnc(Nc3ccc(NC(=O)c4ccccc4)cc3)c2cc1OC,residual activity,[1],75%
same,residual activity,[5],92%
same,residual activity,[9],82%
same,residual activity,[10],111%
Oc1ccc(Nc2nc(-c3ccc(Cl)cc3)cs2)cc1,residual activity,[1],94%
same,residual activity,[2],128%
same,residual activity,[3],86%
same,residual activity,[4],119%
same,residual activity,[5],93%
same,residual activity,[6],132%
same,residual activity,[7],137%
same,residual activity,[8],125%
same,residual activity,[9],118%
same,residual activity,[10],94%
N#Cc1cnc2cnc(NCc3cccnc3)cc2c1Nc1ccc(F)c(Cl)c1,residual activity,[2],21%
same,residual activity,[3],12%
same,residual activity,[4],48%
same,residual activity,[5],30%
same,residual activity,[6],38%
same,residual activity,[7],18%
same,residual activity,[9],92%
same,residual activity,[10],83%
N#CC(C#N)=C(N)/C(C#N)=C/c1ccc(O)cc1,residual activity,[1],97%
same,residual activity,[2],100%
same,residual activity,[3],75%
same,residual activity,[6],99%
same,residual activity,[8],135%
CC(=O)c1ccc(N2CCOCC2)cc1O,residual activity,[1],94%
same,residual activity,[2],97%
same,residual activity,[6],98%
same,residual activity,[7],128%
c1ccc(-c2n[nH]c3c2oc2ccccc23)cc1,residual activity,[1],76%
same,residual activity,[2],90%
same,residual activity,[3],36%
same,residual activity,[5],52%
same,residual activity,[6],98%
same,residual activity,[7],59%
CC(=O)O/N=C1\C(=C2\C(=O)Nc3cc(Br)ccc32)Nc2ccccc21,residual activity,[1],59%
same,residual activity,[2],17%
same,residual activity,[3],0%
same,residual activity,[4],73%
same,residual activity,[5],18%
same,residual activity,[6],84%
same,residual activity,[7],22%
same,residual activity,[9],69%
same,residual activity,[10],94%
O=[N+]([O-])c1ccc(-c2nc(-c3ccc(F)cc3)c(-c3ccncc3)[nH]2)cc1,residual activity,[1],102%
same,residual activity,[2],102%
same,residual activity,[3],82%
same,residual activity,[4],112%
same,residual activity,[5],99%
same,residual activity,[6],109%
same,residual activity,[7],99%
same,residual activity,[8],122%
same,residual activity,[9],92%
same,residual activity,[10],100%
Cc1nc(-c2ccccc2)c(-c2ccncc2)o1,residual activity,[1],98%
same,residual activity,[2],120%
same,residual activity,[3],83%
same,residual activity,[4],86%
same,residual activity,[5],74%
same,residual activity,[6],121%
same,residual activity,[7],114%
same,residual activity,[8],109%
same,residual activity,[9],99%
same,residual activity,[10],101%
C[C@@H](N)[C@H]1CC[C@H](C(=O)Nc2ccncc2)CC1,residual activity,[1],96%
same,residual activity,[2],95%
same,residual activity,[3],98%
same,residual activity,[4],102%
same,residual activity,[5],82%
same,residual activity,[7],93%
same,residual activity,[8],100%
same,residual activity,[9],103%
same,residual activity,[10],100%
c1ccc2c(-c3ccncc3)c[nH]c2c1,residual activity,[1],65%
same,residual activity,[3],90%
same,residual activity,[4],111%
same,residual activity,[5],87%
same,residual activity,[8],112%
same,residual activity,[9],94%
same,residual activity,[10],109%
O=C(O)c1ccc2c3c1cccc3c(=O)n1c3ccccc3nc21,residual activity,[1],100%
same,residual activity,[2],94%
same,residual activity,[3],75%
same,residual activity,[4],110%
same,residual activity,[5],78%
same,residual activity,[6],98%
same,residual activity,[7],92%
same,residual activity,[8],112%
same,residual activity,[9],96%
same,residual activity,[10],81%
Cc1cccc(-c2[nH]c(C(C)(C)C)nc2-c2ccc3c(c2)OCO3)n1,residual activity,[1],95%
same,residual activity,[5],95%
same,residual activity,[7],129%
COc1ccc(C(=O)Nc2sc3c(c2C(N)=O)CCCC3)cc1OC,residual activity,[1],78%
same,residual activity,[2],87%
same,residual activity,[3],118%
same,residual activity,[4],86%
same,residual activity,[5],99%
same,residual activity,[6],104%
same,residual activity,[7],109%
same,residual activity,[8],107%
same,residual activity,[9],99%
same,residual activity,[10],108%
O=c1cc(-c2cccc3c2Sc2ccccc2S3)oc(N2CCOCC2)c1,residual activity,[1],116%
same,residual activity,[2],120%
same,residual activity,[3],95%
same,residual activity,[4],106%
same,residual activity,[5],81%
same,residual activity,[6],112%
same,residual activity,[7],84%
same,residual activity,[8],104%
same,residual activity,[9],88%
same,residual activity,[10],115%
O=C1Nc2ccc(Br)cc2/C1=C\c1cc2c([nH]1)CCCC2,residual activity,[1],58%
same,residual activity,[2],81%
same,residual activity,[3],81%
same,residual activity,[4],63%
same,residual activity,[5],53%
same,residual activity,[10],119%
Cc1cc2ncc(-c3ccccc3)nc2cc1C,residual activity,[1],92%
same,residual activity,[2],86%
same,residual activity,[3],101%
same,residual activity,[5],102%
same,residual activity,[6],85%
same,residual activity,[7],95%
same,residual activity,[8],134%
same,residual activity,[9],93%
COc1cc2ncnc(Nc3ccc(Oc4ccccc4)cc3)c2cc1OC,residual activity,[1],71%
same,residual activity,[3],48%
same,residual activity,[4],65%
same,residual activity,[5],33%
same,residual activity,[6],78%
same,residual activity,[7],54%
same,residual activity,[8],121%
same,residual activity,[9],109%
same,residual activity,[10],110%
N#CCCc1ccc2c(c1)-c1[nH]c3ccc([N+](=O)[O-])cc3c1CC(=O)N2,residual activity,[1],22%
same,residual activity,[2],47%
same,residual activity,[3],17%
same,residual activity,[5],48%
COc1cc2ncc(-c3ccccc3)nc2cc1OC,residual activity,[1],95%
same,residual activity,[4],100%
same,residual activity,[5],93%
N#C/C(=C(\N)Sc1ccc(N)cc1)c1ccccc1C(F)(F)F,residual activity,[1],95%
same,residual activity,[2],112%
same,residual activity,[3],83%
same,residual activity,[4],100%
same,residual activity,[6],102%
same,residual activity,[7],93%
same,residual activity,[8],86%
same,residual activity,[9],90%
same,residual activity,[10],88%
O=c1c2ccccc2[nH]c(=S)n1CCN1CCC(=C(c2ccc(F)cc2)c2ccc(F)cc2)CC1,residual activity,[1],81%
same,residual activity,[2],83%
same,residual activity,[3],49%
same,residual activity,[4],119%
same,residual activity,[5],62%
same,residual activity,[6],123%
same,residual activity,[7],78%
same,residual activity,[9],81%
same,residual activity,[10],109%
Ic1cccc(CSc2nnc(-c3ccncc3)o2)c1,residual activity,[1],90%
same,residual activity,[2],98%
same,residual activity,[3],71%
same,residual activity,[4],99%
same,residual activity,[5],82%
same,residual activity,[6],106%
same,residual activity,[7],93%
same,residual activity,[8],112%
same,residual activity,[9],98%
same,residual activity,[10],93%
CCN(CC)C(=O)c1ccc(Nc2nc(OCC3CCCCC3)c3nc[nH]c3n2)cc1,residual activity,[1],12%
same,residual activity,[2],40%
same,residual activity,[3],2%
same,residual activity,[4],56%
same,residual activity,[5],9%
same,residual activity,[6],49%
same,residual activity,[7],4%
same,residual activity,[10],53%
O=C(Nc1cccc(Nc2nccc(Nc3cccc(C(F)(F)F)c3)n2)c1)C1CC1,residual activity,[1],10%
same,residual activity,[2],69%
same,residual activity,[3],8%
same,residual activity,[4],99%
same,residual activity,[5],37%
same,residual activity,[6],83%
same,residual activity,[7],91%
same,residual activity,[8],108%
same,residual activity,[9],63%
same,residual activity,[10],124%
Nc1n[nH]c2nnc(-c3c(-c4ccccc4)nn4ccccc34)cc12,residual activity,[1],83%
same,residual activity,[2],110%
same,residual activity,[3],61%
same,residual activity,[4],98%
same,residual activity,[5],83%
same,residual activity,[7],102%
same,residual activity,[8],101%
same,residual activity,[9],94%
same,residual activity,[10],95%
Nc1cccc(-c2cc3c(Oc4cccc(O)c4)ncnc3[nH]2)c1,residual activity,[1],42%
same,residual activity,[2],2%
same,residual activity,[3],0%
same,residual activity,[4],21%
same,residual activity,[5],2%
same,residual activity,[6],53%
same,residual activity,[7],9%
same,residual activity,[8],72%
same,residual activity,[9],22%
same,residual activity,[10],58%
O=C1Nc2ccccc2/C1=C1/Nc2ccccc2/C1=N\OCCC(O)CO (stereo not drawn),residual activity,[1],1%
same,residual activity,[2],2%
same,residual activity,[3],-1%
same,residual activity,[4],20%
same,residual activity,[5],2%
same,residual activity,[6],22%
same,residual activity,[7],23%
same,residual activity,[10],37%
O=C1NC(=O)c2c1c1c3ccccc3[nH]c1c1[nH]c3cc(Br)ccc3c21,residual activity,[1],95%
same,residual activity,[2],90%
same,residual activity,[3],57%
same,residual activity,[4],99%
same,residual activity,[5],82%
same,residual activity,[6],104%
same,residual activity,[7],88%
same,residual activity,[8],94%
same,residual activity,[9],90%
same,residual activity,[10],103%
CNc1cc2c(Nc3cccc(Br)c3)ncnc2cn1,residual activity,[1],82%
same,residual activity,[2],102%
same,residual activity,[3],66%
same,residual activity,[4],89%
same,residual activity,[5],88%
same,residual activity,[6],90%
same,residual activity,[7],100%
same,residual activity,[8],109%
same,residual activity,[9],86%
same,residual activity,[10],105%
